The nature of assay [1]: Quantitative High-Throughput drug screen in 47 multiple myeloma cell lines against the NCATS MIPE library collection: KMS12PE_JCRB cell viability assay (AID 1918972). Also: nearly all actives have a fitted effect of over 30% in size. An outline of the steps: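 Myeloma cells (500 per well) were exposed to MIPE 4.0 compounds by pin transfer and incubated 48 hours at 37C, 5% CO2. Viability was read as ATP by CellTiter-Glo luminescence, normalised to DMSO (100%) and media-only (0%) wells.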

Assay [2] in a line: Quantitative High-Throughput drug screen in 47 multiple myeloma cell lines against the NCATS MIPE library collection: KMS20_JCRB cell viability assay (AID 1918973). Also: nearly all actives have a fitted effect of over 45% in size. An outline of the steps:
(§1)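 Relative luminescence from CellTiter-Glo served as the viability signal, referenced to DMSO-treated (100%) and cell-free medium (0%) controls. Treatment lasted 48 hours at 37C with 500 cells per well.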

A short description of assay [3]: Quantitative High-Throughput drug screen in 47 multiple myeloma cell lines against the NCATS MIPE library collection: KMS21BM_JCRB cell viability assay (AID 1918974). To be noted: ATP luminescence, 48 h; viability: at 45.8 µM (top of the series). The gist of the method: as §1
A short description of assay [4]: Quantitative High-Throughput drug screen in 47 multiple myeloma cell lines against the NCATS MIPE library collection: MMM1_PLB cell viability assay (AID 1918976). Also: nearly all actives have a fitted effect of over 35% in size. An outline of the steps: (§2)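 Myeloma cells (500/well) treated with MIPE 4.0 compounds for 48 h at 37 °C, 5% CO2. Viability read as ATP via CellTiter-Glo luminescence after 5 min at RT; DMSO-only wells = 100%, media-only = 0% viability.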

Assay [5] in a line: Quantitative High-Throughput drug screen in 47 multiple myeloma cell lines against the NCATS MIPE library collection: MOLP8_DSMZ cell viability assay (AID 1918977). Also: nearly all actives have a fitted effect of over 45% in size. An outline of the steps: as §2
The nature of assay [6]: Quantitative High-Throughput drug screen in 47 multiple myeloma cell lines against the NCATS MIPE library collection: NCIH929_DSMZ cell viability assay (AID 1918978). Also: nearly all actives have a fitted effect of over 35% in size. An outline of the steps:
as §2

The nature of assay [7]: Quantitative High-Throughput drug screen in 47 multiple myeloma cell lines against the NCATS MIPE library collection: KMS26_JCRB cell viability assay (AID 1918975). Also: nearly all actives have a fitted effect of over 45% in size. An outline of the steps: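 Approved and investigational drugs from MIPE 4.0 were added by pin tool to 500 cells per well. After 48 hours at 37C, ATP-based CellTiter-Glo luminescence indicated remaining viability.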

A short description of assay [8]: Quantitative High-Throughput drug screen in 47 multiple myeloma cell lines against the NCATS MIPE library collection: MM1S_ATCC cell viability assay (AID 1918980). Also: nearly all actives have a fitted effect of over 45% in size. An outline of the steps: as §2
Assay [9] can be described thus: Quantitative High-Throughput drug screen in 47 multiple myeloma cell lines against the NCATS MIPE library collection: OCIMY1_PLB cell viability assay (AID 1918979). Also: nearly all actives have a fitted effect of over 35% in size. The gist of the method: as §2
The nature of assay [10]: Quantitative High-Throughput drug screen in 47 multiple myeloma cell lines against the NCATS MIPE library collection: MM1R_ATCC cell viability assay (AID 1918981). Also: nearly all actives have a fitted effect of over 35% in size. The gist of the method:
as §2

Records with an inconclusive call do not appear. The source made the active and inactive calls. Calls follow the shape of the dose curve; as a rule, active = well fitted curve in the direction sought with a large enough effect; inconclusive = small, poorly fitted or top-dose-only effect, or another doubt; inactive = no such curve, though single readings can be large; an effect the other way counts as inactive or inconclusive.
Potency is read from the fitted curve at half-maximal effect.

For `CCC=CC[C@H]1C(=O)CC[C@@H]1CC(=O)OC`, the Potency entry in assay [1], in assay [2], in assay [3], in assay [5] and in assay [6] was “inactive” each time. Besides, in assay [4], the Potency was 10.5 µM (active).
`OC(c1cc(C(F)(F)F)nc2c(C(F)(F)F)cccc12)C1CCCCN1` (centres undefined): the Potency in [1] is 20.9 µM (active); in [2], 10.5 µM (active); in assay [7], 29.6 µM (active); in assay [4], 23.5 µM (active); in [5], 23.5 µM (active); in assay [6] it was 20.9 µM (active). Moreover, the Potency in assay [8] was 20.9 µM (active).
Turning to `CNC1CCC(N(Cc2cccc(-c3ccncc3)c2)C(=O)c2sc3ccccc3c2Cl)CC1` (centres undefined), the Potency in assay [1] was 8.33 µM (active); in [2] it was 5.26 µM (active); in assay [7], 20.9 µM (active); in assay [4] it was 20.9 µM (active); in assay [5], 16.6 µM (active); in assay [6], 10.5 µM (active). Besides, the Potency was 23.5 µM (active) in [9], 20.9 µM (active) in assay [8] and 18.7 µM (active) in assay [10].
Regarding `COc1cc2ncn(-c3cc(OCc4ccccc4S(C)(=O)=O)c(C#N)s3)c2cc1OC`, the Potency result in assay [1], in assay [2], in assay [7], in assay [9] and in assay [10] was “inactive” each time. In addition, the Potency in assay [4] is 5.9 µM (active); in [6], 4.69 µM (active); in assay [8], 20.9 µM (active).
Take `Cc1nc(NC(=O)N2CCC[C@@H]2C(N)=O)sc1-c1csc(C(C)(C)C)n1`: the Potency was 4.69 µM (active) in assay [1]; 2.64 µM (active) in assay [2]; 1.05 µM (active) in [3]; 1.18 µM (active) in [7]; 0.935 µM (active) in [4]; 0.166 µM (active) in [5]. In addition, the Potency was 0.833 µM (active) in [6], 6.62 µM (active) in assay [8] and 5.9 µM (active) in assay [10].
For `CCOC(=O)N1CCN([N+]([O-])=NOc2cc(ON=[N+]([O-])N3CCN(C(=O)OCC)CC3)c([N+](=O)[O-])cc2[N+](=O)[O-])CC1`, the Potency result in [1] is “inactive”. Also, the Potency is 2.64 µM (active) in assay [2]; 2.35 µM (active) in [7]; 6.62 µM (active) in assay [4]; 2.35 µM (active) in assay [5]; 2.64 µM (active) in assay [6]; 7.43 µM (active) in assay [9]. Besides, the figures for the Potency in assay [8] and in [10] were 9.35 µM (active) and 2.09 µM (active), respectively.
`CC1(C)CC(=O)c2c(C(F)(F)F)nn(-c3ccc(C(N)=O)c(NC4CCC(O)CC4)c3)c2C1` (centres undefined): the Potency result in assay [1] was “inactive”. Besides, the Potency in assay [2] is 0.0935 µM (active); in assay [7], 0.0469 µM (active); in assay [4], 0.372 µM (active); in assay [5], 0.0418 µM (active); in assay [9], 0.235 µM (active); in [8] it was 0.148 µM (active). Moreover, in assay [10], the Potency was 0.118 µM (active).
Regarding `CC(C)[C@H](O)C(=O)N[C@@H](C)C(=O)N[C@@H]1C(=O)N(C)CCc2ccccc21`, the Potency entry in [1], in assay [2], in assay [7], in assay [9] and in assay [10] was “inactive” each time. Also, the Potency in assay [4] was 23.5 µM (active); in assay [5], 0.0053 µM (active); in assay [6], 16.6 µM (active).
As for `COc1ccc2c(c1)CC[C@H]1[C@@H]2CC[C@]2(C)[C@@H](NCCCCCCN3C(=O)C=CC3=O)CC[C@H]12`, the Potency result in [1] and in assay [2] was “inactive” each time.
Take `NC(=O)c1ncn([C@@H]2O[C@H](CO)[C@@H](O)[C@@H]2O)n1`: the Potency entry in [1], in assay [2], in assay [3], in assay [7] and in assay [9] was “inactive” in each case. Further, the Potency in assay [8] is 8.33 µM (active).
For the compound `COc1cccc(OC)c1-c1cc(C(=O)NC2(C(=O)O)C3CC4CC(C3)CC2C4)nn1-c1ccnc2cc(Cl)ccc12` (centres undefined), the Potency result in [1], in assay [2], in assay [7], in assay [5], in assay [6] and in assay [10] was “inactive” each time. For the same compound, the figures for the Potency in [4] and in [8] were 14.8 µM (active) and 16.6 µM (active), respectively.
As to `CC[C@H](C)C(=O)O[C@H]1C[C@H](O)C=C2C=C[C@H](C)[C@H](CC[C@@H](O)C[C@@H](O)CC(=O)O)[C@H]21`, the Potency result in assay [1], in [2], in [3], in [5], in assay [6] and in assay [9] was “inactive” in each case. The Potency entry in assay [8] is “inactive”.
For the compound `CC(=O)NCCC(=O)N[C@@H](CCC(N)=O)C(=O)N[C@@H](CO)C(=O)N[C@@H](CCC(N)=O)C(=O)N[C@@H](CCC(N)=O)C(=O)N[C@H](C(=O)N[C@@H](Cc1ccccc1)C(=O)N[C@]1(C)CCCCCCC=CCCC[C@@](C)(C(=O)N[C@@H](CCC(N)=O)C(=O)N[C@@H](CC(N)=O)C(N)=O)NC(=O)[C@H](CC(C)C)NC(=O)[C@H](CC(C)C)NC(=O)[C@@H](CCCNC(=N)N)NC(=O)[C@H](Cc2c[nH]c3ccccc23)NC(=O)[C@H](CC(C)C)NC(=O)[C@H](CC(N)=O)NC1=O)[C@H](C)O`, the Potency result in assay [1] is “inactive”. In addition, the Potency in [2] was 18.7 µM (active); in assay [7] it was 14.8 µM (active); in assay [4], 5.26 µM (active); in assay [6], 23.5 µM (active); in [9], 20.9 µM (active); in assay [8] it was 20.9 µM (active). In addition, the Potency in assay [10] is 26.4 µM (active).
On to `CC(C)CN(C[C@@H](O)[C@H](Cc1ccccc1)NC(=O)O[C@H]1CO[C@H]2OCC[C@H]21)S(=O)(=O)c1ccc(N)cc1`, for which the Potency result in assay [1], in [5] and in assay [9] was “inactive” each time. The Potency is 2.96 µM (active) in assay [2]; 3.32 µM (active) in assay [7]; 20.9 µM (active) in assay [4]; 2.35 µM (active) in assay [8]; 1.32 µM (active) in assay [10].
Take `CCN(CC)CCCCNc1nc2cc(Cl)c(Cl)cc2nc1-c1ccc(-c2cccs2)s1`: the Potency in assay [1] is 6.62 µM (active); in assay [2], 4.69 µM (active); in assay [7], 13.2 µM (active); in [4], 9.35 µM (active); in assay [6], 7.43 µM (active); in assay [9] it was 14.8 µM (active). Moreover, the figures for the Potency in assay [8] and in [10] were 11.8 µM (active) and 9.35 µM (active), respectively.
Regarding `C[C@@H]1O[C@@H](O[C@H]2CC[C@@]3(C)[C@H](CC[C@@H]4[C@H]3C[C@@H](O)[C@]3(C)[C@@H](C5=CC(=O)OC5)CC[C@]43O)C2)C[C@H](O)[C@@H]1O[C@H]1C[C@H](O)[C@H](O[C@H]2C[C@H](O)[C@@H](O)[C@@H](C)O2)[C@H](C)O1` (stereo in doubt), the Potency in assay [1] is 0.054 µM (active); in assay [2], 0.27 µM (active); in [3], 0.215 µM (active); in assay [7], 0.27 µM (active); in [4], 0.171 µM (active); in [6] it was 0.34 µM (active). In addition, the Potency was 0.34 µM (active) in assay [8] and 0.27 µM (active) in assay [10].

These data come from PubChem BioAssay (NCATS).
